# Test results: PubChem BioAssay (Tox21)
# Results filed as inconclusive are left out. Calls of active or inactive are those of the source. The call rests on the fitted dose curve; in most records, active means well fitted inhibition curve with a large enough effect in the signal ratio in the repeat runs (not every such curve was filed as active); inconclusive means weak or mixed curves, or effect the other way; inactive means no such curve, though single readings can be large or run the other way; the % refers to the signal ratio.
# Molecular target: Bile acid receptor (Homo sapiens) (UniProt Q96RI1)
# Sequence (Q96RI1 whole entry, looked up): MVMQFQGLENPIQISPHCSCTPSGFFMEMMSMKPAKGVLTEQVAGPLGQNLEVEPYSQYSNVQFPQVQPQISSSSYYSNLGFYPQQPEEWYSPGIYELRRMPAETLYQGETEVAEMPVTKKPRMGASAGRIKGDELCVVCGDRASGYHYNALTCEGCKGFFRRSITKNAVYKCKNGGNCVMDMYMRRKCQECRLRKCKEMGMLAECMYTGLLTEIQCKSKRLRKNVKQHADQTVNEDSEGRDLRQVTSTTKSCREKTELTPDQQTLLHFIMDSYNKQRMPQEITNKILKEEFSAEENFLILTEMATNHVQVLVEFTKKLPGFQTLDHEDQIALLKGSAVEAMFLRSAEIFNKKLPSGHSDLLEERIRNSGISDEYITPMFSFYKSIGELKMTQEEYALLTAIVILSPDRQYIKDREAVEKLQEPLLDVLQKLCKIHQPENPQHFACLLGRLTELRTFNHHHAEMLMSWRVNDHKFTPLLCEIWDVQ
# Assay: qHTS assay to identify small molecule antagonists of the farnesoid-X-receptor (FXR) signaling pathway (AID 743217)
# Settings: HEK293T FXR-UAS-bla, beta-lactamase ratio, CDCA-stimulated, 16 h; series mostly up to 62.6 µM; activity change, negative = inhibition: at the top concentration
# Description: U.S. Tox21 Program National Center for Advancing Translational Sciences [NCATS] NIH Chemical Genomics Center [NCGC] U.S. Environmental Protection Agency [EPA] National Institutes of Environmental Health Sciences [NIEHS] National Toxicology Program [NTP] U.S. Food and Drug Administration [FDA] Tox21 Assay Overview: The farnesoid-X-receptor (FXR), a nuclear hormone receptor, is highly expressed in liver, intestine, kidney and adrenal cortex. Natural ligands of FXR are the bile acids (Cholic acid, Chenodeoxy cholic acid etc). FXR is an important regulator of diverse metabolic pathways, including the bile acid homeostasis, lipid and glucose metabolisms. FXR regulates the expression of target genes by binding either as a monomer or as a heterodimer with the retinoid X receptor (RXR). Numerous studies have reported that FXR exerts protective function during cholestasis, diabetes, liver regeneration, and cancer. To identify compounds that inhibit FXR signaling, GeneBLAzer FXR-UAS-bla HEK 293T cell line (Invitrogen, Carlsbad, CA) containing a beta-lactamase reporter gene under the control of a UAS response element was used to screen the Tox21 10K compound library.
# Tox21 Assay Protocol Summary: FXR-bla cells were dispensed at 5000 cells/5uL/well in 1536-well black wall/clear bottom plates using a Multidrop Combi (Thermo Fisher Scientific, Waltham, MA) dispenser. After the assay plates were incubated at 37C and 5% CO2 for 5 h, 23 nL of compounds dissolved in DMSO, positive controls or DMSO only was transferred to the assay plate by a Pintool station (Kalypsys, San Diego, CA), followed by addition of 1 uL Chenodeoxycholic acid (50 uM, final concentration in the wells). The assay plates were incubated at 37C for 16 h. After 1 uL of LiveBLAzerTM B/G FRET substrate was added using a Bioraptr Flying Reagent Dispenser (FRD) workstation (Beckman Coulter, Indianapolis, IN), the plates were incubated at room temperature for 2 h, and fluorescence intensity was measured by an Envision plate reader (PerkinElmer, Shelton, CT).
# On the % scale 0 is the no-effect control and ±100 the full control effect.
row,Structure (SMILES),"activity change, negative = inhibition"
1,SCCSCCS,1.08% (inactive)
2,CO/N=C(/C(=O)N[C@@H]1C(=O)N2C(C(=O)O)=C(Cn3nnc(C)n3)CS[C@H]12)c1csc(N)n1,-0.684% (inactive)
3,NS(=O)(=O)c1cc2c(cc1Cl)NC(C(Cl)Cl)NS2(=O)=O (stereo not given),10.4% (inactive)
4,CCC1Nc2cc(Cl)c(S(N)(=O)=O)cc2S(=O)(=O)N1 (stereo not given),-18.2% (inactive)
5,CC(C)c1ccccc1O,0.877% (inactive)
6,CCOc1ccc(NC(=O)OC(C)C)cc1OCC,0.241% (inactive)
7,NS(=O)(=O)c1ccccc1OC(F)(F)F,-5.19% (inactive)
8,CNC(=O)NC,-1.07% [at 81.1 µM] (inactive)
9,Nc1c(NC/C=C\COc2cc(CN3CCCCC3)ccn2)c(=O)c1=O,2.85% [at 29.1 µM] (inactive)
10,CC(CC(=O)O)CC(C)(C)C (stereo not given),-2.28% (inactive)
11,C[C@H](CCC(=O)NCC(=O)O)[C@H]1CC[C@H]2[C@@H]3[C@H](O)C[C@@H]4C[C@H](O)CC[C@]4(C)[C@H]3C[C@H](O)[C@]12C,1.39% (inactive)
12,CO[Si](CCCS)(OC)OC,4.47% (inactive)
13,CC(=O)c1ccc(OCC(=O)N2CCCCC2)cc1,5.11% (inactive)
14,C[CH2][Ge]([Cl])([CH2]C)[CH2]C,4.72% [at 81.1 µM] (inactive)
15,Cc1cc(C)cc([N+](=O)[O-])c1,-0.354% [at 81.1 µM] (inactive)
16,Nc1ccc(S(=O)(=O)Nc2ccccn2)cc1,1.75% (inactive)
17,COc1ccc(NS(=O)(=O)c2ccc(N)cc2)nn1,3.24% (inactive)
18,Cc1cc(O)c2c(c1)C(=O)c1cccc(O)c1C2=O,9.71% (inactive)
19,O=C(O)Cc1cccc(-c2cc(CCCCCCc3ccc(O[C@H]4O[C@H](CO)[C@@H](O)[C@H](O)[C@@H]4O)c(-c4cccc(CC(=O)O)c4)c3)ccc2O[C@H]2O[C@H](CO)[C@@H](O)[C@H](O)[C@@H]2O)c1,-1.58% [at 0.55 µM] (inactive)
20,Nc1cc(S(=O)(=O)O)ccc1S(=O)(=O)O,0.0179% (inactive)

row,Structure (SMILES),"activity change, negative = inhibition"
1,O=P(O)(O)OCC(O)CO (stereo not given),1.99% (inactive)
2,C=C(C)C(=O)OC,8.44% (inactive)
3,CCC(=O)c1ccc(O)cc1,1.68% (inactive)
4,CCCCCCCCCCCCC,11.4% (inactive)
5,NS(=O)(=O)c1cc2c(cc1Cl)NC(CC1CCCC1)NS2(=O)=O (stereo not given),10.2% (inactive)
6,Cc1cccc(Nc2ccncc2S(=O)(=O)NC(=O)NC(C)C)c1,7.43% (inactive)
7,C=CCOc1c(Br)cc(C(C)(C)c2cc(Br)c(OCC=C)c(Br)c2)cc1Br,-18.1% (inactive)
8,CCOC(=O)C(C)(C)C,-1.17% [at 81.1 µM] (inactive)
9,O=c1[nH]c(=O)c2ccccc2o1,0% (inactive)
10,CC(=O)OC(C(=O)c1ccccc1)c1ccccc1 (stereo not given),2.15% [at 81.1 µM] (inactive)
11,O=C(O)/C=C/c1ccccc1,-0.67% (inactive)
12,O=C(O)C(=O)Nc1cccc(-c2nn[nH]n2)c1,1.55% (inactive)
13,CCCCCCCCCCCCCCCCI,-11.3% [at 29.1 µM] (inactive)
14,c1ccc(CNc2ncnc3nc[nH]c23)cc1,-0.563% (inactive)
15,NC(=O)NNC(N)=O,-0.324% (inactive)
16,C=C(C)C(=O)OC1CC(C)CC(C)(C)C1 (stereo not given),2.36% (inactive)
17,CCOC(=O)CC#N,-1.22% (inactive)
18,CN(C1CCCCC1)S(=O)(=O)c1ccccc1N,-8.44% (inactive)
19,C[C@H](CCC(=O)O)[C@H]1CC[C@H]2[C@@H]3[C@H](O)C[C@@H]4C[C@H](O)CC[C@]4(C)[C@H]3C[C@H](O)[C@]12C,8.78% (inactive)
20,CC(=O)Nc1ncc([N+](=O)[O-])s1,-0.287% (inactive)
